Among the data in PubChem BioAssay are growth inhibition, inhibition and outcome values, retold here.

A number with no mark means an inactive call. For some assays here: Measured potencies and affinities stand elsewhere. Calls of active or inactive are those of the source. Unless noted, how the calls were made is not given here.

The nature of test [1]: antimalarial activity against Dd2 strain (AID 2302;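 active means growth inhibition above 50% at the single 2 µM test dose, taken to imply half-maximal potency below 2 µM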;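 further: 0% = DMSO untreated growth and 100% = chloroquine plus artemisinin killed control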). The settings on record: P. falciparum Dd2 in RBCs, LDH growth readout, 72 h; at 2 µM; stronger effect = higher value.
Test [2] can be described thus: human hepatoma cell viability loss – ATP luminescence, cytotoxicity control for P. falciparum antimalarial project, primary screen (AID 2303;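 active means inhibition above 50%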;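 further: 0% = DMSO wells and 100% = digitonin-killed cells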). The settings on record: HepG2 viability, 24-48 h, at 10 µM, stronger effect = higher value.
Test [3] concerns the target L-lactate dehydrogenase (Plasmodium falciparum (isolate CDC / Honduras)) (UniProt Q27743). As to the kind of experiment: PfLDH activity inhibition – cell lysate, 3D7 strain, counter-screen for P. falciparum growth inhibition project (AID 2304).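 Further: 0% = vehicle and 100% = reference inhibitor.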 The conditions noted are these: P. falciparum 3D7 crude extract, LDH APAD/NBT absorbance; at 2 µM; stronger effect = higher value.
A short description of test [4]: inhibition of 3D7 malaria parasite growth – strain 3D7 (AID 2306).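 Further: 0% = DMSO wells and 100% = chloroquine plus artemisinin control wells.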 The settings on record: P. falciparum 3D7 erythrocytic growth, LDH absorbance, 72 h; at 2 µM; stronger effect = higher value.
Test [5] addresses Calcium-dependent protein kinase 1 (Plasmodium falciparum (isolate 3D7)) (UniProt P62344). The test can be described thus: PfCDPK1 kinase inhibitors, biochemical, TCAMS library (AID 1159585; cut-off not given, nearly all actives have IC50 up to about 0.98 µM;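 further: inhibitors leave more ATP so luminescence rises with inhibition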). The settings on record: recombinant PfCDPK1, Kinase-Glo ATP depletion luminescence. (Kinase-Glo reads ATP consumption through a luciferase reaction.)
The target of test [6] is Plasmodium falciparum protein kinase 6 (PK6, PF3D7_1337100) (UniProt Q8IDW1). As to the kind of experiment: PfPK6 kinase inhibitors, biochemical, TCAMS library (AID 1159586). The settings on record: recombinant PfPK6, Kinase-Glo ATP depletion luminescence.
Test [7] concerns the target Protein kinase 7 (PK7), Plasmodium falciparum 3D7 (PF3D7_0213400) (UniProt Q7YTF7). The test can be described thus: inhibition of Plasmodium PK7 catalytic activity – biochemical, TCAMS antimalarial set, Kinase-Glo luminescence (AID 1159587). The conditions noted are these: recombinant PfPK7, Kinase-Glo ATP depletion luminescence.
Test [8] deals with Calcium-dependent protein kinase 4 (Plasmodium falciparum (isolate 3D7)) (UniProt Q8IBS5). The test can be described thus: PfCDPK4 kinase inhibitors, biochemical, TCAMS library (AID 1159588; cut-off not given, nearly all actives have IC50 up to about 0.91 µM). The settings on record: recombinant PfCDPK4, Kinase-Glo ATP depletion luminescence.

Broadly, the inhibition is the change of the read-out against control, counted positive when it falls.

Chain of Plasmodium falciparum protein kinase 6 (PK6, PF3D7_1337100) (Q8IDW1 1-305): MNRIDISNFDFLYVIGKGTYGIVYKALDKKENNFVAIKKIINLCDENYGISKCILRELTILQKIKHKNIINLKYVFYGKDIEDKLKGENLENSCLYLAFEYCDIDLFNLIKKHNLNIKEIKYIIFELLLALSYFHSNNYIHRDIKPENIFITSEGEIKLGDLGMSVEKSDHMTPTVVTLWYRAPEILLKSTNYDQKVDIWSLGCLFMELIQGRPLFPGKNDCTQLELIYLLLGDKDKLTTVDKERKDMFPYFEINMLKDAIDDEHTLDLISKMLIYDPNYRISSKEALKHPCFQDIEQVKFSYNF
Chain of Protein kinase 7 (PK7), Plasmodium falciparum 3D7 (PF3D7_0213400) (Q7YTF7 1-343): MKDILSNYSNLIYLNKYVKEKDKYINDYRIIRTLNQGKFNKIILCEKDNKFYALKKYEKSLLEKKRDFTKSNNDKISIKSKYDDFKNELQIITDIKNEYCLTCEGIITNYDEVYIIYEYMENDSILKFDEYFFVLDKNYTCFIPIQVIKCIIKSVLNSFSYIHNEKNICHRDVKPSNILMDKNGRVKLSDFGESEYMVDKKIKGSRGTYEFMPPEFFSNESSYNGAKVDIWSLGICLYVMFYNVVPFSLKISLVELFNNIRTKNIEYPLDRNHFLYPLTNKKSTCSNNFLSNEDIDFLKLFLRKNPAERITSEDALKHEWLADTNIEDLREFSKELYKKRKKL
Chain of Calcium-dependent protein kinase 4 (Plasmodium falciparum (isolate 3D7)) (Q8IBS5 whole entry, looked up): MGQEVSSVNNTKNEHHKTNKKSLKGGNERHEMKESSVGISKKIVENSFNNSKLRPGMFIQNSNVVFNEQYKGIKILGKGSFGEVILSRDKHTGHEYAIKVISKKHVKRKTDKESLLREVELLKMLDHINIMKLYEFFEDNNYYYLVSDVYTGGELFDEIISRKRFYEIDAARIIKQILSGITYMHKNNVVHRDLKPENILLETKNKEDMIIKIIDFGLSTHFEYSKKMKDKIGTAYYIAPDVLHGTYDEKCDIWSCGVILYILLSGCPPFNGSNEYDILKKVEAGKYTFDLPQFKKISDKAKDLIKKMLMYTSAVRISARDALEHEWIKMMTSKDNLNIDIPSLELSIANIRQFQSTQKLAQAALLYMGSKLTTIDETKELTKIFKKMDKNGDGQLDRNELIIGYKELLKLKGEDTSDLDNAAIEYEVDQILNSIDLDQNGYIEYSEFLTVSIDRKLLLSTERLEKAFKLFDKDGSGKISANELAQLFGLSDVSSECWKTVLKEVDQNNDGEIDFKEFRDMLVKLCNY
Chain of L-lactate dehydrogenase (Plasmodium falciparum (isolate CDC / Honduras)) (Q27743 whole entry, looked up): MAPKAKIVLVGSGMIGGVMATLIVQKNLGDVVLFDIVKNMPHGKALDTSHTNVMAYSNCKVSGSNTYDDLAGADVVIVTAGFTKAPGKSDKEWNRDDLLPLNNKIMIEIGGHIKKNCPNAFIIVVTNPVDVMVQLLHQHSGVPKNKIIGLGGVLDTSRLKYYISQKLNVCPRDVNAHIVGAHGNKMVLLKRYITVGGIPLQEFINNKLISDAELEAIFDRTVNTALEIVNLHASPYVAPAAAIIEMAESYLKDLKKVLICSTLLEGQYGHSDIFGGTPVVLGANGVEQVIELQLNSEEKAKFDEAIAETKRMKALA
Chain of Calcium-dependent protein kinase 1 (Plasmodium falciparum (isolate 3D7)) (P62344 whole entry, looked up): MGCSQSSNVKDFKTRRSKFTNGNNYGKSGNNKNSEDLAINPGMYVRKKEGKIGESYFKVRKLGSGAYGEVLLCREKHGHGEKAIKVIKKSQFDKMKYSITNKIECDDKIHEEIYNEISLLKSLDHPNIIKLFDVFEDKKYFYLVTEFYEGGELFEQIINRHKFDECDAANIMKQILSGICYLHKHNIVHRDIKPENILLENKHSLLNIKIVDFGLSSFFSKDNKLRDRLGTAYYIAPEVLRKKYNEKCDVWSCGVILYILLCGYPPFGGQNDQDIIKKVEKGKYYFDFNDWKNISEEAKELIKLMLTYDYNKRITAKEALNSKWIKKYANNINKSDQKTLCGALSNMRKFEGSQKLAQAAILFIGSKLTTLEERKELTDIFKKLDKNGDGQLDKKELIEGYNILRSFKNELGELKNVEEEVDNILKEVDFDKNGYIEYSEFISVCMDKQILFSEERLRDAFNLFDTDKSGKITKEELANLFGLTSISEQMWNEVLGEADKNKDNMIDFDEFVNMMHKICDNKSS

With `Nc1nc2c(ncn2OC[C@H]2COP(=O)(O)CO2)c(=O)[nH]1`, the figures for the growth inhibition in test [1] and in test [4] were 32% and 92% (active), respectively. Further, the values for the inhibition in test [2] and in test [3] were 1% and -2%, respectively. Also, the result in test [5], in test [6], in test [7] and in test [8] was inactive.

`COc1ccccc1CCNc1nc(C)cc(N[C@@H](Cc2ccccc2)C(=O)NCc2cccc(F)c2)n1`: the growth inhibition is 86% (active) in test [1] and 99% (active) in test [4]. For the same molecule, the inhibition in test [2] was 31%; in test [3], -2%. Further, the outcome in test [5], in test [6], in test [7] and in test [8] was inactive.

`O=C(/C=C/c1ccc(Cl)c(Cl)c1)N1CCC(CCN2CCC(c3c[nH]c4cc5c(cc34)OCO5)CC2)CC1`: the growth inhibition was 65% (active) in test [1] and 99% (active) in test [4]. The inhibition in test [2] is 46%; in test [3], -4%. Moreover, the outcome in test [5], in test [6], in test [7] and in test [8] was inactive.

Consider `Cc1ccc2c(=O)n(C)c(=O)n(C)c2n1`, for which the growth inhibition in test [1] is -3%; in test [4], 98% (active). In addition, the figures for the inhibition in test [2] and in test [3] were 15% and 4%, respectively. Besides, the outcome in test [5], in test [6], in test [7] and in test [8] was inactive.

In the case of `CSc1ccc(C=CC(=O)NC(=O)c2ccccc2O)cc1`, the growth inhibition in test [1] is 96% (active); in test [4], 97% (active). Further, the inhibition in test [2] was 2%; in test [3], 4%. Also, the outcome in test [5], in test [6], in test [7] and in test [8] was inactive.

Regarding `CN1CCC(NC(=O)c2cc(Oc3ccc4c(c3)CCN4C(=O)Nc3cccc(C(F)(F)F)c3)ccn2)CC1`, the growth inhibition in test [1] is 17%; in test [4], 92% (active). Besides, the figures for the inhibition in test [2] and in test [3] were 16% and -3%, respectively. In addition, the result in test [5], in test [6], in test [7] and in test [8] was inactive.

For `CN1CCN(CCCCCNc2c3ccccc3nc3ccccc23)CC1`, the growth inhibition was -8% in test [1] and 99% (active) in test [4]. The inhibition in test [2] was 57% (active); in test [3], 5%. The result in test [5], in test [6], in test [7] and in test [8] was inactive.

As to `CNC(=O)Cc1ccc(C(=O)Nc2cccc(-c3csc(-c4nc5ccccc5[nH]4)c3)c2)cc1`, the growth inhibition was 69% (active) in test [1] and 95% (active) in test [4]. Moreover, the inhibition in test [2] was 36%; in test [3], 4%. The outcome in test [5], in test [6], in test [7] and in test [8] was inactive.

For the molecule `COc1ccc(CNCc2cccc(-c3ccc(-c4nc5ccc(C(F)(F)F)cc5[nH]4)cc3)c2)cc1`, the growth inhibition in test [1] was 95% (active); in test [4] it was 102% (active). Moreover, the inhibition in test [2] is 23%; in test [3], 0%. Further, the result in test [5], in test [6], in test [7] and in test [8] was inactive.

Take `CCCCSc1ccc2nc(-c3c[nH]c4ccc(C#N)cc34)cn2c1`: the growth inhibition was 37% in test [1] and 94% (active) in test [4]. The inhibition in test [2] and in test [3] was 3% in each case. Also, the result in test [5], in test [6], in test [7] and in test [8] was inactive.

With `NC1CCCN(Cc2ccc(-c3cccc(-c4nc5ccc(F)cc5[nH]4)c3)cc2)C1` (configuration not stated), the growth inhibition in test [1] is 75% (active); in test [4], 100% (active). For the same molecule, the results for the inhibition in test [2] and in test [3] were 54% (active) and 1%, respectively. Besides, the outcome in test [5], in test [6], in test [7] and in test [8] was inactive.

Regarding `O=C1C(c2ccccc2)=C(Nc2ccc([N+](=O)[O-])cc2)c2ccccc21`, the values for the growth inhibition in test [1] and in test [4] were 73% (active) and 95% (active), respectively. In addition, the inhibition in test [2] and in test [3] was -2% throughout. The outcome in test [5], in test [6], in test [7] and in test [8] was inactive.

Regarding `FC(F)(F)c1cc(Nc2ncnc3ccc(Br)cc23)ccc1OCc1ccccc1`, the growth inhibition in test [1] was 9%; in test [4], 87% (active). In addition, the values for the inhibition in test [2] and in test [3] were 12% and 6%, respectively. Also, the outcome in test [5], in test [6], in test [7] and in test [8] was inactive.

In the case of `CC(C)CCCC(C)(C)NC[C@@H](O)[C@H](Cc1ccccc1)NC(=O)c1cc(NC(C)C)cc(N2CCCCS2(=O)=O)c1F`, the growth inhibition in test [1] was 99% (active); in test [4], 98% (active). Besides, the results for the inhibition in test [2] and in test [3] were 11% and -3%, respectively. Also, the result in test [5], in test [6], in test [7] and in test [8] was inactive.

For the molecule `c1ccc(-c2ccc3c(Nc4ccc5[nH]ccc5c4)ccnc3c2)nc1`, the growth inhibition is 78% (active) in test [1] and 91% (active) in test [4]. Further, the inhibition is 11% in test [2] and -7% in test [3]. Besides, the result in test [5], in test [6], in test [7] and in test [8] was inactive.

`OC(CNCCCc1ccccc1)c1cc(OCc2ccccc2)cc(OCc2ccccc2)c1` (configuration not stated): the results for the growth inhibition in test [1] and in test [4] were 85% (active) and 93% (active), respectively. The inhibition in test [2] is 8%; in test [3], 4%. Also, the result in test [5], in test [6], in test [7] and in test [8] was inactive.

On to `Cc1cc(N[C@@H](CC(C)C)C(=O)NCCc2ccccc2)nc(NCCc2ccc(F)cc2)n1`, for which the results for the growth inhibition in test [1] and in test [4] were 53% (active) and 98% (active), respectively. In addition, the inhibition in test [2] is 12%; in test [3], -1%. The result in test [5], in test [6], in test [7] and in test [8] was inactive.

On to `O=C(Nc1cccc(F)c1)c1ccc(C(=O)NC2CCN(CC3CCCCC3)CC2)cc1`, for which the figures for the growth inhibition in test [1] and in test [4] were 16% and 96% (active), respectively. In addition, the inhibition in test [2] was 22%; in test [3], -7%. The result in test [5], in test [6], in test [7] and in test [8] was inactive.

For `Cc1cccc2[nH]c(-c3cccc(-c4cccc(NC(=O)c5cn(C)c(=O)n5C)c4)c3)nc12`, the growth inhibition in test [1] was 80% (active); in test [4], 99% (active). Further, the inhibition was 5% in test [2] and -5% in test [3]. Moreover, the outcome in test [5], in test [6], in test [7] and in test [8] was inactive.
